From PubChem BioAssay (NCI)
Compounds without any hit were thinned out: in the full panel of roughly 83,000, 20% have a hit.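 Compound tested at a single concentration for 48 hours in 96-well plates; a percent growth value below 10 was scored as active.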 The source made the active and inactive calls.

Assays:
Assay in all cases: NCI-60 one-dose screen, 48 h (100 = growth as untreated, 0 = no growth, -100 = all killed)
Conditions in all cases: 10 µM
T-47D breast = system: T-47D breast
BT-549 breast = system: BT-549 breast
MDA-MB-435 melanoma = system: MDA-MB-435 melanoma
SW-620 colon = system: SW-620 colon
MCF7 breast = system: MCF7 breast
HCT-116 colon = system: HCT-116 colon
HCC-2998 colon = system: HCC-2998 colon
KM12 colon = system: KM12 colon
MDA-MB-468 breast = system: MDA-MB-468 breast

Measured: growth

CCNCCCn1c2c(c3cc(OC)c(OC)cc3c1=O)C(=O)c1cc3c(nc1-2)OCO3
active: MDA-MB-435 melanoma -83.1% | MCF7 breast -88.9% | HCT-116 colon -70.2% | MDA-MB-468 breast -36.2%
inactive: T-47D breast 31.6% | BT-549 breast 36.2% | SW-620 colon 38.7% | HCC-2998 colon 20% | KM12 colon 33.7%

COc1cnc2c(c1)C(=O)c1c-2n(CCCNCCO)c(=O)c2cc(OC)c(OC)cc12
active: MCF7 breast 5.82% | HCT-116 colon 1.67% | MDA-MB-468 breast -48.8%
inactive: T-47D breast 10.1% | BT-549 breast 40.7% | MDA-MB-435 melanoma 49.7% | SW-620 colon 38.4% | HCC-2998 colon 30.3% | KM12 colon 54.5%

CC(=O)Nc1nc(-c2ccc(N3CCN(C)CC3)c(NS(=O)(=O)c3cccc4c(N(C)C)cccc34)c2)cs1
inactive: T-47D breast 35.6% | BT-549 breast 36.6% | MDA-MB-435 melanoma 51.5% | SW-620 colon 70.9% | MCF7 breast 34.9% | HCT-116 colon 28.2% | HCC-2998 colon 43% | KM12 colon 59.8% | MDA-MB-468 breast 58.2%

O=C(N/N=C/c1ccc(B(O)O)o1)c1[nH]c2ccc(Br)cc2c1-c1ccccc1
active: MDA-MB-435 melanoma -53.2% | HCT-116 colon 7.23% | HCC-2998 colon 8.58% | MDA-MB-468 breast -3.94%
inactive: T-47D breast 36.4% | BT-549 breast 41% | SW-620 colon 26.2% | MCF7 breast 13.8% | KM12 colon 15.4%

O=C(NO)c1ccc(Cn2ccc3c(NCc4ccccc4)ncnc32)cc1
inactive: KM12 colon 11.9%
active: T-47D breast -16.8% | BT-549 breast -22% | MDA-MB-435 melanoma -26.5% | SW-620 colon -64.8% | MCF7 breast 9.85% | HCT-116 colon -7.75% | HCC-2998 colon -3.05% | MDA-MB-468 breast -18.6%

Cc1ccc(C(=O)NNC(=O)CSc2nc3ccccc3c(=O)[nH]2)cc1
inactive: T-47D breast 95.8% | BT-549 breast 94.2% | MDA-MB-435 melanoma 101% | SW-620 colon 103% | MCF7 breast 92.3% | HCT-116 colon 107% | HCC-2998 colon 105% | KM12 colon 107% | MDA-MB-468 breast 84.6%

COc1ccccc1NCc1ccc(CO)n1-c1ccc(C)cc1
inactive: T-47D breast 77.4% | BT-549 breast 101% | MDA-MB-435 melanoma 110% | SW-620 colon 109% | MCF7 breast 85.3% | HCT-116 colon 80% | HCC-2998 colon 114% | KM12 colon 105% | MDA-MB-468 breast 97.3%

CCCn1c(=O)c2[nH]c(-c3ccc(OCc4nc5ccccc5[nH]4)cc3)nc2n(CCC)c1=O
inactive: T-47D breast 59.9% | BT-549 breast 21.1% | MDA-MB-435 melanoma 67% | SW-620 colon 46.8% | MCF7 breast 17.4% | HCC-2998 colon 64.8% | KM12 colon 63.8% | MDA-MB-468 breast 23.6%
active: HCT-116 colon 5.38%

Cc1ccc(C(C)C)cc1NC(=O)c1ccccc1N(C)C
inactive: T-47D breast 57.1% | BT-549 breast 102% | MDA-MB-435 melanoma 95% | SW-620 colon 106% | MCF7 breast 82.8% | HCT-116 colon 68.3% | HCC-2998 colon 96.7% | KM12 colon 86.7% | MDA-MB-468 breast 71.9%

O=C(/C=C/Nc1ccc(F)cc1F)c1ccc2c(c1)Nc1ccccc1S2
active: MDA-MB-435 melanoma 9.72%
inactive: T-47D breast 80.1% | BT-549 breast 85.7% | SW-620 colon 55.1% | MCF7 breast 37.9% | HCT-116 colon 58.6% | HCC-2998 colon 79.7% | KM12 colon 51.6% | MDA-MB-468 breast 41.9%

COc1cc(C2CC(c3ccccc3)=Nc3c(N)nc(N)nc3N2)ccc1Oc1nc(Nc2ccc(F)cc2)nc(N(C)C)n1 (configuration not stated)
inactive: T-47D breast 54.4% | BT-549 breast 45% | MDA-MB-435 melanoma 15.4% | SW-620 colon 44.6% | HCC-2998 colon 47.7% | KM12 colon 31.6%
active: MCF7 breast 2.04% | HCT-116 colon 3.43% | MDA-MB-468 breast 1.47%

Nc1nnc(-c2c[nH]c3ncccc23)c(-c2c[nH]c3ccc(Br)cc23)n1
inactive: T-47D breast 22.4% | BT-549 breast 38.6% | MDA-MB-435 melanoma 47.2% | SW-620 colon 54.9% | MCF7 breast 22.5% | HCT-116 colon 21.9% | HCC-2998 colon 74.5% | KM12 colon 39.3% | MDA-MB-468 breast 50.4%

CC1=C2C(=C[C@@](C)(CO)[C@@H]2O)/C(=N\N)[C@](C)(O)C12CC2
active: T-47D breast -11.8% | BT-549 breast -71.7% | MDA-MB-435 melanoma -63.8% | SW-620 colon -9.56% | MCF7 breast -6.87% | HCC-2998 colon -76.6% | KM12 colon 7.94% | MDA-MB-468 breast -90.8%
inactive: HCT-116 colon 19.1%

O=C1Nc2cc(-c3ccc(NC(=O)c4cccc([N+](=O)[O-])c4)cc3)ccc2/C1=C/c1ccc[nH]1
active: MCF7 breast 2.65% | MDA-MB-468 breast -10.9%
inactive: T-47D breast 27.5% | BT-549 breast 120% | MDA-MB-435 melanoma 105% | SW-620 colon 79.8% | HCT-116 colon 103% | HCC-2998 colon 62.2% | KM12 colon 14.5%

CN1CCN(Cc2ccc(C(=O)Nc3cccc(Nc4ccc5cc(O)ccc5n4)c3)cc2C(F)(F)F)CC1
active: T-47D breast -11.7% | MDA-MB-435 melanoma -85.5% | SW-620 colon -83.1% | MCF7 breast -78.4% | HCT-116 colon 1.51% | HCC-2998 colon -97.3% | KM12 colon -48% | MDA-MB-468 breast -89.4%
inactive: BT-549 breast 78.1%

Nc1cc(-c2cccc(C(=O)NCc3ccc4c(c3)OCO4)c2)ccn1
inactive: T-47D breast 77.4% | BT-549 breast 96.8% | MDA-MB-435 melanoma 102% | SW-620 colon 110% | MCF7 breast 86.5% | HCT-116 colon 95.1% | HCC-2998 colon 103% | KM12 colon 106% | MDA-MB-468 breast 88.1%

COc1ccc2[nH]c(O)c(N=NC(=O)COc3ccc(NC(=O)Nc4ccc(Cl)cc4)cc3)c2c1
inactive: T-47D breast 83.8% | BT-549 breast 76%
active: MDA-MB-435 melanoma -52% | SW-620 colon 4.49% | MCF7 breast 1.75% | HCT-116 colon -33.8% | HCC-2998 colon -14.3% | KM12 colon 4.25% | MDA-MB-468 breast -52.3%

COc1ccccc1C(=O)NNC(=O)CSc1nc2c(c(=O)[nH]1)CCCC2
inactive: T-47D breast 81.2% | BT-549 breast 101% | MDA-MB-435 melanoma 109% | SW-620 colon 112% | MCF7 breast 95.8% | HCT-116 colon 102% | HCC-2998 colon 108% | KM12 colon 94.5% | MDA-MB-468 breast 120%

CN1C(=O)/C(=C/c2ccc3ncsc3c2)NC1=NC12CC3CC(CC(O)(C3)C1)C2
active: BT-549 breast -39.9% | SW-620 colon 5.62% | MCF7 breast -20.1% | MDA-MB-468 breast -5.71%
inactive: T-47D breast 11.7% | MDA-MB-435 melanoma 27.4% | HCT-116 colon 17.3% | HCC-2998 colon 10.1% | KM12 colon 10.4%

COc1ccc(/C=C/C(=O)c2ccc(N3CCN(C)CC3)cc2)c(C(F)(F)F)c1
active: MDA-MB-435 melanoma -54.9% | SW-620 colon -80% | MCF7 breast -54.1% | HCC-2998 colon -49.4% | KM12 colon 8.95% | MDA-MB-468 breast -10.7%
inactive: T-47D breast 39.7% | BT-549 breast 40.7% | HCT-116 colon 11.4%

O=C(CNc1nc(-c2ccccc2)cs1)Nc1ccc(Cl)cc1
active: T-47D breast -34.6% | BT-549 breast -54.5% | MDA-MB-435 melanoma -58.5% | SW-620 colon -68.5% | MCF7 breast -85.5% | HCT-116 colon -41.2% | HCC-2998 colon -94.6% | KM12 colon -83.8% | MDA-MB-468 breast -81.2%

Cc1ccc2nc(COc3ccc(C(=O)NNC(=S)NC(=O)c4ccccc4)cc3)[nH]c2c1
inactive: T-47D breast 60.5% | BT-549 breast 81.8% | MDA-MB-435 melanoma 64.3% | SW-620 colon 39.5% | MCF7 breast 30.6% | HCT-116 colon 38.5% | HCC-2998 colon 66.1% | KM12 colon 49.4% | MDA-MB-468 breast 55.6%

CS(=O)(=O)Nc1ccc(-c2ccc3c(c2)ncn3-c2ccc(NC(=O)Nc3ccc(Br)cc3)cc2)cc1
active: T-47D breast -8.48% | BT-549 breast -36.5% | MDA-MB-435 melanoma -18% | SW-620 colon 1.27% | MCF7 breast -35.1% | HCT-116 colon 2.46% | KM12 colon 2.79% | MDA-MB-468 breast -10.7%
inactive: HCC-2998 colon 18%

COc1cccc(/C=N/NC(=O)c2ccc3nc(-c4ccc(Cl)cc4)[nH]c3c2)c1O
active: T-47D breast -33.2% | BT-549 breast -96.7% | MDA-MB-435 melanoma -89.3% | SW-620 colon -77.1% | MCF7 breast -78.5% | HCT-116 colon -90.3% | HCC-2998 colon -98% | KM12 colon -85.2% | MDA-MB-468 breast -96.1%

COc1ccc(-c2cc(C(=O)N=Nc3c(O)[nH]c4ccc(Br)cc34)c3ccccc3n2)cc1
inactive: T-47D breast 58.4% | BT-549 breast 96.3% | MDA-MB-435 melanoma 52.7% | HCT-116 colon 16.9% | HCC-2998 colon 23.4% | KM12 colon 23.1% | MDA-MB-468 breast 11.1%
active: SW-620 colon -59.9% | MCF7 breast -6.48%

N#Cc1c(NC(=O)c2ccc(C(F)(F)F)c(Cl)c2)sc2c1CCC(=O)C2
active: T-47D breast -53% | BT-549 breast -82.1% | MDA-MB-435 melanoma -68.4% | SW-620 colon -56.8% | MCF7 breast -3.57% | HCT-116 colon -44.9% | HCC-2998 colon -74.4% | KM12 colon -28.4% | MDA-MB-468 breast -71.2%

CN(CCO)c1oc(-c2ccccc2)nc1[P+](c1ccccc1)(c1ccccc1)c1ccccc1
inactive: SW-620 colon 11.5% | HCC-2998 colon 10.8%
active: T-47D breast 0.664% | BT-549 breast -22.5% | MDA-MB-435 melanoma 2.53% | MCF7 breast 0.978% | HCT-116 colon 6.5% | KM12 colon -39.4% | MDA-MB-468 breast -55.9%

Nc1cccnc1/C=N/NC(=S)NCCNC(=O)c1ccc(-n2nc(-c3ccccc3O)nc2-c2ccccc2O)cc1
inactive: MDA-MB-435 melanoma 53.8% | SW-620 colon 58.5% | KM12 colon 11.6%
active: T-47D breast 7.42% | BT-549 breast -5.4% | MCF7 breast 5.17% | HCT-116 colon 7.1% | HCC-2998 colon -7.32% | MDA-MB-468 breast -56.1%
